# The source made the active and inactive calls.
# Experiments:
# [1] = test system: Human papillomavirus type 1a protein E7 (residues 44-93); assay: HPV1a E7 fragment binders on microarrays, primary screen, biochemical, small-molecule microarray, residues 44-93, 635 nm fluorescence (AID 1108); settings: small-molecule microarray binding, fluorescence 635 nm; higher = more signal;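 further: E7 fragment applied at 1 µg/mL in TBST for 1 h at 4 C; score combines spot fluorescence with its signal to noise ratio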
# [2] = modulators of HCV replicon luciferase signal, primary screen, HCV replication inhibitor project, Huh7 cells, luciferase reporter (AID 1109); settings: 48 h, higher = more signal;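 further: huh7 hepatoma cells harbouring a luciferase neomycin HCV replicon reporter; luciferase luminescence as measure of HCV replicon replication; test concentration not given here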
# [3] = molecular target: Left-right determination factor 2 (Homo sapiens) (UniProt O00292); assay: LEFTY2 binders on small-molecule microarrays, primary screen, biochemical, small-molecule microarray, 635 nm fluorescence scan (AID 1110); settings: LEFTY2 binding, higher = more signal
# Chain of Left-right determination factor 2 (Homo sapiens) (O00292 whole entry, looked up): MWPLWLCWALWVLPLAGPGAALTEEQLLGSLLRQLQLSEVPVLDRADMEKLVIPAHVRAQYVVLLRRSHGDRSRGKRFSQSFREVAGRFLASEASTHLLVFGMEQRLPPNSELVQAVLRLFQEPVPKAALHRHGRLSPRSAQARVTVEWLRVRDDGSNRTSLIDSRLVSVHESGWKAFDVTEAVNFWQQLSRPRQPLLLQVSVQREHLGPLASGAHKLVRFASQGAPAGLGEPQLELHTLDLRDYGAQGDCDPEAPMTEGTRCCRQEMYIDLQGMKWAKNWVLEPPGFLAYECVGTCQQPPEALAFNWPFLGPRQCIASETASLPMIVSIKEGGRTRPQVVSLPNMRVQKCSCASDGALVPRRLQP
# [4] = molecular target: Calmodulin-1 (Homo sapiens) (UniProt P0DP23); assay: CALM1 binders on microarrays, EGTA buffer, profiling panel, biochemical, small-molecule microarray, Cy5-labelled CALM1 (AID 1111); settings: Cy5-CALM1 binding fluorescence, higher = more signal;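 further: labelled calmodulin applied in Tris saline Tween buffer holding calcium plus EGTA and DTT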
# [5] = molecular target: Calmodulin-1 (Homo sapiens) (UniProt P0DP23); assay: calcium-bound CALM1 binders on microarrays, profiling panel, artefact control for SMM control-protein annotation, biochemical, small-molecule microarray, Cy5-labelled CALM1, plus calcium (AID 1112); settings: Cy5-CALM1 binding fluorescence, higher = more signal;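 further: score merges spot fluorescence with signal to noise from triplicate slides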
# [6] = small-molecule microarray binders of probe aWnt5a, primary screen, biochemical, biotinylated probe, 635/667 nm fluorescence (AID 1113); settings: higher = more signal;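 further: score merges 667 nm fluorescence intensity with signal-to-noise per printed feature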
# [7] = small-molecule microarray binders of probe aShh, primary screen, biochemical, biotinylated probe, 635/667 nm fluorescence (AID 1114); settings: higher = more signal;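 further: probe is biotin-labelled aShh protein from a stem cell growth factor screen; measures binding of labelled protein to compounds printed on the slide; score merges feature fluorescence at 667 nm with signal-to-noise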
# [8] = small-molecule microarray binders of probe aNog, primary screen, biochemical, biotinylated probe, 635/667 nm fluorescence (AID 1115); settings: higher = more signal;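 further: probe is biotinylated aNog protein used at 0.15 µg/mL for 1 h at 4 C; z-score combines 667 nm fluorescence of each spot with its signal to noise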
# [9] = molecular target: Torsin-1A-interacting protein 1 (Homo sapiens) (UniProt Q5JTV8); assay: LAP1 binders from COS7 cell lysate, primary screen, small-molecule microarray, 635/667 nm fluorescence (AID 1116); settings: COS7-hLAP1 lysate binding, 635 nm fluorescence, higher = more signal
# Chain of Torsin-1A-interacting protein 1 (Homo sapiens) (Q5JTV8 whole entry, looked up): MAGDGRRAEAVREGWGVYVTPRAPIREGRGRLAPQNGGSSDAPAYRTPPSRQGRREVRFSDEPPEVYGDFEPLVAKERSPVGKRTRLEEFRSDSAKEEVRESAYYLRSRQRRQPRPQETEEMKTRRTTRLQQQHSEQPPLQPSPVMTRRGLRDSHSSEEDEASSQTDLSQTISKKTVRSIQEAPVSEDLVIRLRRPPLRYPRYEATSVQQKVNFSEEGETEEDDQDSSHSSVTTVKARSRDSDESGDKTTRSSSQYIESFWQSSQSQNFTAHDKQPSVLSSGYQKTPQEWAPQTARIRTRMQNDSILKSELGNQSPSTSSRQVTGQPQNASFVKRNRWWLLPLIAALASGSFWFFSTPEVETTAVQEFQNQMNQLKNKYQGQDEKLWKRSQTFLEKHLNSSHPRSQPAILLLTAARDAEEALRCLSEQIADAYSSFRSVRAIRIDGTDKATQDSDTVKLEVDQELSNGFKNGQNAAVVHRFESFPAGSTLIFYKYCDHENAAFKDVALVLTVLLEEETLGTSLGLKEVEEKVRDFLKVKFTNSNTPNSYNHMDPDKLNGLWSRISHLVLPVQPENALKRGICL
# [10] = molecular target: Alpha-bungarotoxin (Bungarus multicinctus) (UniProt P60615); assay: alpha-bungarotoxin binders on microarray, profiling panel, artefact control for SMM control protein annotation, biochemical, small-molecule microarray, Alexa647 label, 635/667 nm fluorescence (AID 1117); settings: alpha-BTX-A647 binding fluorescence, higher = more signal
# Chain of Alpha-bungarotoxin (Bungarus multicinctus) (P60615 whole entry, looked up): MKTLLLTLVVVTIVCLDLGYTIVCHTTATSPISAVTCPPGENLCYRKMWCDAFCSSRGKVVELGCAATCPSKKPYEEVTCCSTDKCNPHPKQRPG
# Albumin (Bos taurus) = Albumin (Bos taurus) (UniProt P02769); assay: bovine serum albumin binders on microarray, profiling panel, artefact control for SMM control protein annotation, biochemical, small-molecule microarray, Alexa647 label, 635/667 nm fluorescence (AID 1118); settings: BSA-A647 binding, fluorescence 635 nm, higher = more signal;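 further: score merges 667 nm emission intensity and signal-to-noise per printed compound spot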
# Chain of Albumin (Bos taurus) (P02769 whole entry, looked up): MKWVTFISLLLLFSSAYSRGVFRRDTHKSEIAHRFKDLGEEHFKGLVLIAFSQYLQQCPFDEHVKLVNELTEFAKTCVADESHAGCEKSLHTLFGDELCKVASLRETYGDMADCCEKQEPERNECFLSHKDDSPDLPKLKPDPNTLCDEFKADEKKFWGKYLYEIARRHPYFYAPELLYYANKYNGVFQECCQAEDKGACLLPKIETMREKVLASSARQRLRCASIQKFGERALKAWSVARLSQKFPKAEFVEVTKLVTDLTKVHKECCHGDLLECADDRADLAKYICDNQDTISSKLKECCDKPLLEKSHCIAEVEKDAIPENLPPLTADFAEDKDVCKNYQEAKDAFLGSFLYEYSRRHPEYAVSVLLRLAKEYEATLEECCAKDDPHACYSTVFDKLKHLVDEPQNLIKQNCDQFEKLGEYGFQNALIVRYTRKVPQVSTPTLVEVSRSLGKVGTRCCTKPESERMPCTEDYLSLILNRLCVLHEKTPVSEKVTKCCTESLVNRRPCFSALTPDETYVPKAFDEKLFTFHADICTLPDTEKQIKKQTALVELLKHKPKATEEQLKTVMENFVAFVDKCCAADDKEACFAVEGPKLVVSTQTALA
# [11] = small-molecule microarray binders of probe aXIP, primary screen, biochemical, NeuroSMM set, 635/667 nm fluorescence (AID 1119); settings: higher = more signal, called active from +8 up or from −8 down;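 further: probe is the protein aXip251-270 applied at 1 µg/mL to compound-printed slides; binding of probe to printed compounds measured as 667 nm fluorescence plus signal to noise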
# [12] = small-molecule binders of probe aNOTCH3, primary screen, biochemical, small-molecule microarray, 635/667 nm fluorescence (AID 1120); settings: higher = more signal;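 further: probe is a biotin-tagged antibody raised against NOTCH3 rather than NOTCH3 protein; score merges spot fluorescence near 667 nm with spot signal to noise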
# [13] = small-molecule binders of probe aNOTCH2, primary screen, biochemical, small-molecule microarray, 635/667 nm fluorescence (AID 1121); settings: higher = more signal;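 further: score merges feature fluorescence read at 667 nm with its signal to noise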
# [14] = molecular target: Carbonic anhydrase 2 (Homo sapiens) (UniProt P00918); assay: CAII small-molecule binders, profiling panel, biochemical, small-molecule microarray, Alexa647-labelled CAII (AID 1122); settings: CAII-A647 binding fluorescence, higher = more signal
# [15] = COS7 lysate on small-molecule microarray, probe aHis, 635 nm (AID 1123); settings: COS7 cell lysate, fluorescence, higher = more signal;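 further: z-score combines 667nm fluorescence intensity with signal-to-noise per printed compound spot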
# [16] = compound binding in COS7 lysate, probe aLAP1, primary screen, cell lysate, small-molecule microarray (AID 1124); settings: probe aLAP1, fluorescence, higher = more signal;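 further: lysate comes from COS7 cells expressing LAP1 and is applied at 0.3 µg/mL; score merges spot fluorescence near 667 nm with signal-to-noise over triplicate slides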
# Sam68 (KHDRBS1) = assay: Sam68 small-molecule binders, primary screen, biochemical, small-molecule microarray, 635 nm fluorescence (AID 1125); settings: small-molecule microarray binding, higher = more signal;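 further: score merges 667 nm channel intensity with signal to noise over triplicate slides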
# [17] = test system: Chordin-like protein 2 (CHRDL2); assay: CHRDL2 small-molecule binders, primary screen, biochemical, small-molecule microarray, 635 nm fluorescence (AID 1126); settings: small-molecule microarray binding, fluorescence 635 nm; higher = more signal;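 further: printed compound slides probed with Chrdl2 protein at 4 µg/mL for 1 h at 4 C; score merges 667 nm emission intensity with signal to noise over three replicate slides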
# [18] = molecular target: Concanavalin-A (Canavalia ensiformis) (UniProt P02866); assay: ConA small-molecule binders, primary screen, artefact control for SMM control protein annotation, biochemical, small-molecule microarray, Alexa647 label, 635 nm (AID 1127); settings: ConA-A647 binding fluorescence, higher = more signal;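 further: z combines 667 nm emission intensity with signal-to-noise across three replicate slides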
# Chain of Concanavalin-A (Canavalia ensiformis) (P02866 whole entry, looked up): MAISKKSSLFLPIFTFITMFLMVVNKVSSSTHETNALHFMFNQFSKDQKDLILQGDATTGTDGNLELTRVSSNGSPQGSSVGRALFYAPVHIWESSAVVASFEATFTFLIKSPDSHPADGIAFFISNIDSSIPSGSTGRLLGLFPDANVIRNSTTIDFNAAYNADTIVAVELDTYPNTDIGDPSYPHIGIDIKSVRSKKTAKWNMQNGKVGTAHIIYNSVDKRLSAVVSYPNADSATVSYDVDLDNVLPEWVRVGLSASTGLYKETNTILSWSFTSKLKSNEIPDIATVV
SMILES,composite z-score [1],z-score [2],composite z-score [3],composite z-score [4],composite z-score [5],composite z-score [6],composite z-score [7],composite z-score [8],composite z-score [9],composite z-score [10],composite z-score (Albumin (Bos taurus)),composite Z-score [11],composite z-score [12],composite z-score [13],composite z-score [14],composite z-score [15],composite z-score [16],composite z-score (Sam68 (KHDRBS1)),composite z-score [17],composite z-score [18]
O=C(NCCN1CCOCC1)[C@@H]1c2ccccc2C(=O)N(Cc2ccc(OC(F)(F)F)cc2)[C@H]1c1ccc(CO)cc1,1.25,-1.29,-0.622,0.749,0.337,-0.11,0.0756,0.99,1.19,0.0007,0.816,-0.265 (inactive),-0.0976,-0.0429,0.761,1.64,-0.195,0.686,-1.49,-0.159
CC1CC/C=C\[C@H]2OC34C=CCN(c5ccc6ccccc6c5)C(=O)[C@H]3N(C(C)CO)C(=O)[C@@H]4C2C(=O)O1 (stereo not given in full),-1.11,-0.942,-0.82,-0.69,-0.607,-0.146,-0.291,-0.21,-0.26,-0.758,-0.333,-0.105 (inactive),-0.226,-0.181,0.725,-0.976,0.105,-0.849,-0.837,-0.654
CC(C)(C)OC(=O)CC[C@]1(C(=O)NCC(O)CO)N=C(c2ccc(OCCCO)cc2)O[C@H]1c1ccccc1N=[N+]=[N-] (stereo not given in full),0.438,1.18,0.0607,1.28,0.434,0.0775,-0.221,1.36,2.06,0.931,1.02,1.33 (inactive),0.163,0.149,0.719,3.53,1.03,0.723,0.0058,0.715
CN1C(=O)C2C(C3CC3)C=C3CN(Cc4cccc(Cl)c4)[C@@H]([C@@H](O)Cc4ccccc4)C3C2C1=O (stereo not given in full),1.36,-1.6,0.526,0.283,-0.469,-0.244,-0.462,-0.332,0.648,1.04,0.363,0.996 (inactive),0.147,-0.104,0.225,1.17,-0.0531,1.3,0.231,1.06
C=CCC(OC(C)=O)[C@@H]1[C@@H](N(Cc2ccc(-c3cccc(C(F)(F)F)c3)o2)C(=O)Cc2ccc(F)cc2)c2cc(OCCCO)ccc2N1C(=O)Cc1ccc2ccccc2c1 (stereo not given in full),-0.97,0.022,-0.511,-0.599,0.218,-0.0684,0.0684,-0.352,-0.016,-0.772,-0.0508,-0.186 (inactive),-0.182,-0.104,-0.25,0.121,-0.169,-2.04,0.0229,-0.492
COC(=O)[C@]1(CCC(=O)OC(C)(C)C)N=C(c2ccc(OCCCO)cc2)O[C@@H]1c1ccccc1N=[N+]=[N-],0.892,-2.05,-0.557,-0.175,-0.875,0.0403,-0.119,0.504,0.468,0.302,-0.257,0.62 (inactive),-0.122,-0.0618,0.589,1.63,0.254,0.68,-0.444,0.589
COCCOC(=O)N1C(=O)[C@@]2(c3cc(C#CCNC(N)=O)ccc31)[C@H](C(=O)Nc1nc3ccccc3s1)[C@H]1C(=O)O[C@H](c3ccccc3)[C@H](c3ccccc3)N1[C@@H]2c1ccccc1OCCO,0.629,-1.22,0.685,0.567,0.132,-0.0405,0.142,0.355,1.05,0.771,0.074,-0.523 (inactive),0.0306,-0.0432,0.47,1.17,0.151,0.975,1.23,1.04
C=CCNC(=O)[C@H]1[C@@H]2C(=O)O[C@@H](c3ccccc3)[C@@H](c3ccccc3)N2[C@@H](c2ccccc2OCCO)[C@]12C(=O)N(C(=O)OCCOC)c1ccc(C#Cc3ccc(OC)cc3)cc12,1.39,-2.79,0.342,1.39,0.37,-0.152,-0.0011,0.254,0.143,1.3,0.621,-0.0052 (inactive),-0.0613,-0.146,0.609,1.94,1.1,1.24,0.0718,1.11
O=C(NCc1ccccc1)[C@@H]1c2ccccc2C(=O)N(Cc2ccc(OC(F)(F)F)cc2)[C@H]1c1ccc(CO)cc1,0.259,-1.1,-0.725,-0.437,0.284,-0.0735,-0.0813,0.868,1.15,-0.0863,0.0192,2.41 (inactive),-0.155,-0.11,0.694,2.29,0.633,0.258,-0.431,-0.278
COC(=O)[C@@]1(Cc2ccc(F)cc2)[C@H]2c3cc(C(=O)N4CCCC4)n(Cc4cc(F)cc5c4OCOC5)c3C[C@H]2CN1C(=O)c1ccccc1,-0.0014,-2.1,-0.285,1.37,1.05,0.179,0.184,-0.694,-0.415,0.92,0.892,0.364 (inactive),0.0925,0.0266,-0.0414,-0.203,-0.669,-0.349,-0.631,1.07
CC(C)N1C(=O)c2ccccc2[C@](C)(C(=O)NCC(F)(F)F)[C@@H]1c1ccc(CO)cc1,-0.39,0.164,-1.41,-0.625,0.179,0.0031,-0.153,0.543,0.716,-0.573,-0.267,-0.415 (inactive),-0.407,0.0344,0.852,2.55,1.14,-0.701,-0.912,-1.22

# — PubChem BioAssay
